Results taken from PubChem BioAssay AID1159580 (chemical genetic matrix, 2015).
In all, about 5,500 compounds went through this assay and about 2,000 (36%) were called active. Inconclusive results (about 18%) are left out. Rule as the data show it: active = normalized growth mostly below about 0.91 (no sharp cut-off); inconclusive = no clear call, values can overlap the other calls; inactive = mostly above about 0.92. This is one part of the list.

Experiment: chemical genetic growth profiling, strain panel (AID 1159580);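 also: tested at 20 µM; growth read once vehicle control cultures reached saturation at 30 °C; 1 = growth at the plate median or of vehicle wells; lower values mean less growth of the strain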
Details: S. cerevisiae deletion strains, growth OD

Measured: normalized growth

CC(=O)OC1C(=O)C2(C)C(O)CC3OCC3(OC(C)=O)C2C(OC(=O)c2ccccc2)C2(O)CC(OC(=O)C(O)C(NC(=O)c3ccccc3)c3ccccc3)C(C)=C1C2(C)C (stereo unspecified)
inactive: locus YCL061C, strain MRC1 (second series), active compounds read low 0.996 | locus YDR363W, strain ESC2, active compounds read low 0.984 | locus YER002W, strain NOP16, active compounds read low 1 | locus YMR307W, strain GAS1, active compounds read low 0.975 | locus YNL128W, strain TEP1, active compounds read low 1 | locus YNL197C, strain WHI3, active compounds read low 0.981 | locus YNL224C, strain SQS1, active compounds read low 1.03 | locus YPL241C, strain CIN2, active compounds read low 0.995

CC(=O)O[C@H]1C(=O)[C@@]2(C)C([C@H](OC(=O)c3ccccc3)[C@]3(O)C[C@H](O)C(C)=C1C3(C)C)[C@]1(OC(C)=O)CO[C@@H]1C[C@@H]2O (stereo partly specified)
inactive: locus YAL021C, strain ccr4, active compounds read low 0.974 | locus YAL026C, strain drs2, active compounds read low 0.983 | locus YAL030W, strain snc1, active compounds read low 1 | locus YBL061C, strain skt5, active compounds read low 1.02 | locus YBR009C, strain hhf1, active compounds read low 0.986 | locus YBR023C, strain chs3, active compounds read low 0.998 | locus YBR171W, strain sec66, active compounds read low 1 | locus YBR231C, strain swc5, active compounds read low 1 | locus YBR279W, strain paf1, active compounds read low 0.999 | locus YCL011C, strain gbp2, active compounds read low 1 | locus YCL016C, strain dcc1, active compounds read low 1.01 | locus YCL069W, strain vba3, active compounds read low 0.98 | locus YCR088W, strain abp1, active compounds read low 0.986 | locus YDL005C, strain med2, active compounds read low 1 | locus YDL040C, strain nat1, active compounds read low 0.999 | locus YDR001C, strain nth1, active compounds read low 0.99 | locus YDR069C, strain doa4, active compounds read low 1.02 | locus YDR137W, strain rgp1, active compounds read low 1.05 | locus YDR159W, strain sac3, active compounds read low 1.01 | locus YDR195W, strain ref2 0.946 | locus YDR297W, strain sur2, active compounds read low 0.977 | locus YDR334W, strain swr1, active compounds read low 0.969 | locus YDR335W, strain msn5, active compounds read low 0.993 | locus YDR392W, strain spt3, active compounds read low 0.985 | locus YEL003W, strain gim4, active compounds read low 0.991 | locus YEL037C, strain rad23, active compounds read low 0.983 | locus YEL061C, strain CIN8 (second series), active compounds read low 0.981 | locus YER015W, strain faa2, active compounds read low 1 | locus YER016W, strain bim1, active compounds read low 1.01 | locus YER111C, strain swi4, active compounds read low 1 | locus YER155C, strain BEM2 (second series), active compounds read low 1.01 | locus YFR010W, strain ubp6, active compounds read low 0.985 | locus YGL167C, strain pmr1, active compounds read low 1 | locus YGL173C, strain kem1, active compounds read low 0.998 | locus YGL227W, strain vid30, active compounds read low 0.992 | locus YGL240W, strain doc1, active compounds read low 1 | locus YGL253W, strain hxk2, active compounds read low 0.99 | locus YHR013C, strain ard1, active compounds read low 1 | locus YHR027C, strain rpn1, active compounds read low 1 | locus YHR030C, strain SLT2, active compounds read low 0.988 | locus YHR079C, strain IRE1, active compounds read low 0.995 | locus YHR142W, strain chs7, active compounds read low 0.984 | locus YJL092W, strain hpr5, active compounds read low 0.998 | locus YJL095W, strain BCK1 (second series), active compounds read low 0.995 | locus YJL095W, strain BCK1, active compounds read low 0.995 | locus YJL115W, strain asf1, active compounds read low 0.973 | locus YJL129C, strain trk1, active compounds read low 0.982 | locus YJL154C, strain vps35, active compounds read low 0.98 | locus YJL164C, strain tpk1, active compounds read low 1 | locus YJL166W, strain qcr8, active compounds read low 1 | locus YJR066W, strain TOR1, active compounds read low 0.94 | locus YKL160W, strain elf1, active compounds read low 1.01 | locus YKR026C, strain gcn3, active compounds read low 0.985 | locus YKR091W, strain srl3, active compounds read low 1.01 | locus YLL001W, strain dnm1, active compounds read low 1 | locus YLL026W, active compounds read low 0.999 | locus YLL041C, strain sdh2, active compounds read low 0.985 | locus YLR027C, strain aat2, active compounds read low 0.988 | locus YLR113W, strain HOG1, active compounds read low 1.01 | locus YLR221C, strain rsa3, active compounds read low 0.994 | locus YLR258W, strain gsy2, active compounds read low 0.999 | locus YLR262C, strain YPT6 (second series), active compounds read low 1 | locus YLR320W, strain mms22, active compounds read low 1.01 | locus YLR342W, strain FKS1, active compounds read low 1.01 | locus YLR357W, strain rsc2, active compounds read low 0.968 | locus YLR370C, strain arc18, active compounds read low 0.984 | locus YLR384C, strain iki3, active compounds read low 0.981 | locus YML120C, strain ndi1, active compounds read low 1.01 | locus YMR058W, strain fet3, active compounds read low 0.99 | locus YMR125W, strain sto1, active compounds read low 0.993 | locus YMR129W, active compounds read low 0.988 | locus YMR205C, strain PFK2, active compounds read low 0.989 | locus YMR231W, strain pep5, active compounds read low 1 | locus YNL071W, strain lat1, active compounds read low 0.979 | locus YNL183C, strain NPR1, active compounds read low 0.953 | locus YNL209W, strain ssb2, active compounds read low 0.987 | locus YNL248C, strain rpa49, active compounds read low 0.974 | locus YNL322C, strain KRE1 (second series), active compounds read low 1.01 | locus YNR049C, strain mso1, active compounds read low 1.01 | locus YOR001W, strain rrp6, active compounds read low 0.982 | locus YOR070C, strain gyp1, active compounds read low 0.987 | locus YOR080W, strain dia2, active compounds read low 0.993 | locus YOR083W, strain WHI5, active compounds read low 1.01 | locus YOR106W, strain vam3, active compounds read low 1.01 | locus YOR231W, strain MKK1, active compounds read low 0.973 | locus YOR265W, strain rbl2, active compounds read low 0.969 | locus YOR270C, strain vph1, active compounds read low 0.888 | locus YOR290C, strain snf2, active compounds read low 1.02 | locus YPL051W, strain arl3, active compounds read low 1.01 | locus YPL078C, strain atp4, active compounds read low 0.996 | locus YPL106C, strain sse1, active compounds read low 0.987 | locus YPL240C, strain hsp82, active compounds read low 0.995 | locus YPL256C, strain CLN2, active compounds read low 0.966
